Anthrax LF prot: blocks Bacillus anthracis lethal factor protease. P15917. multiplex microsphere protease cleavage assay, LF. inhibition, % at 10 µM. actives 0.12% (n = 360,000); also: plate controls were buffer without enzyme for full effect and enzyme alone for no effect
Autofluor counter: compound fluorescence in toxin protease inhibitor counterscreen | actives 3.1% (n = 360,000) | AID 624483 | compound autofluorescence counterscreen, microsphere flow cytometry; active compounds read high | fluorescence intensity (no concentration beside the values); in the data active = fluorescence intensity above about 16000; inconclusive = no clear call, values can overlap the other calls
BoNT-A LC inh2: blocks Botulinum neurotoxin A light chain protease | AID 588499 | inhibition, % at 10 µM | actives 0.17% (n = 360,000) | multiplex microsphere protease substrate cleavage, flow cytometry; also: plate controls were buffer without enzyme for full effect and enzyme alone for no effect
BoNT F protease: BoNT F light chain protease inhibition; Multiplex microsphere protease cleavage assay, flow cytometry; inhibition, % at 10 µM; actives 0.22% (n = 360,000); in the data active = inhibition above about 35%, passing the limit was not always enough; inconclusive = no clear call, values can overlap the other calls; also: plate controls were buffer without enzyme for full effect and enzyme alone for no effect
MazEF act: increases E. coli MazEF RNase cleavage of RNA; FAM/BHQ RNA-DNA oligo cleavage fluorescence, 5 h; activation, % at 20 µM; actives 0.32% (n = 350,000); AID 504720; in the data active = activation above about 50%
* marks the source's active call; other numbers are inactive results; ? = inconclusive; / = no result shown. A selection: hits, their analogues and other compounds. The true share with any hit is near 3.7%. Rule as the data show it, unless noted: active = inhibition above about 30%; inconclusive = no clear call, values can overlap the other calls; inactive = below that.

SMILES | Anthrax LF prot | Autofluor counter | BoNT-A LC inh2 | BoNT F protease | MazEF act
C[C@H](CO)N1C[C@H](C)[C@H](CN(C)C(=O)NC2CCCCC2)Oc2cc(-c3cccnc3)ccc2S1(=O)=O | -5 | 3898 | 0 | -3 | 5
COc1cccc(-c2nnn(CCC(=O)O)n2)c1 | 1 | 19600* | ? | 3 | -7
COc1cccc(-c2noc(C3CCCN(C(=O)Cc4ccccc4)C3)n2)c1 (stereo not given) | 0 | 20892* | 0 | 0 | -2
Cc1cc(C)c(C(N)=O)c(NC(=O)Nc2ccccc2)n1 | -4 | 22860* | 0 | 1 | -2
Cc1c(NC(=O)/C=C/c2cccs2)c(=O)n(-c2ccccc2)n1C | 0 | 22938* | 0 | -1 | 3
CN(C)C(Cc1ccccc1)C(=O)c1ccc(-c2ccccc2)cc1 (stereo not given) | -2 | 16369* | ? | -6 | -2
CC1CCC(NC(=O)CNC(=O)c2cccs2)CC1 (stereo not given) | 5 | 5800 | 0 | 4 | 2
Cc1nc2scc(-c3cccs3)c2c(=O)[nH]1 | -1 | 25937* | -4 | -7 | 1
COc1cc2c(cc1OC)C(c1ccc(-c3ccccc3Cl)o1)=NCC2 | 0 | 20487* | 7 | 6 | -4
c1ccc(-c2nnc3sc(-c4ccncc4)nn23)cc1 | -2 | 9878 | 0 | -4 | 8
Cc1ccc(NC(=O)C2CC(=O)N(C(C)C)C2)cc1C (stereo not given) | -8 | 3761 | -3 | -5 | -33
COc1ccc(S(=O)(=O)Nc2ccc(N3CCOCC3)nc2)cc1 | -4 | 5345 | 0 | -12 | -3
COCCNC(=O)c1cc(-c2cccs2)on1 | -4 | 5329 | 0 | -5 | 2
CCOC(=O)c1cnn(CCOC(=O)c2cccs2)c1NC(=O)c1cccs1 | 0 | 22411* | 1 | 3 | -5
O=c1c2cc(N3CCOCC3)ccc2[nH]c(=S)n1CC1CCCO1 (stereo not given) | -4 | 22212* | -9 | -10 | 8
NC(=O)c1cc([N+](=O)[O-])ccc1NCc1cccnc1 | -2 | 4466 | 0 | 1 | 4
O=C(CSc1ncnc2c1oc1ccccc12)NCC1CCCO1 (stereo not given) | 2 | 7999 | 0 | 1 | 1
O=c1[nH]c(CN2CCN(C/C=C/c3ccccc3)CC2)nc2ccccc12 | 1 | 21675* | ? | -2 | 11
O=C(Nc1cc(C(F)(F)F)cc(C(F)(F)F)c1)c1ccc(Cn2cc(C(F)(F)F)ccc2=O)cc1 | 0 | 20069* | ? | -3 | 4
CCOc1ccc(-n2nc3ccc(NC(=O)c4ccc5c(c4)OCCO5)cc3n2)cc1 | -2 | 7882 | 1 | 10 | 59*
COc1cc(C)c(S(=O)(=O)Nc2ccc(CC(=O)O)cc2)cc1C | -3 | 25248* | -6 | -8 | -6
N#CCC(=O)Nc1ccc(C(=O)OCC(=O)Nc2ccc3ccccc3c2)cc1 | 0 | 8451 | -2 | -3 | -1
COC(=O)c1ccc(NC(=O)c2ccc(CN3CCOCC3)cc2)cc1 | 0 | 16430* | 0 | 2 | 4
COc1cccc(-c2nc(CS(=O)CC(=O)N3CCC4(CC3)OCCO4)c(C)o2)c1 (stereo not given) | 1 | 21075* | ? | -4 | 7
CCOC(=O)c1cc(=O)n(Cc2ccccc2C)c2ccccc12 | -1 | 20854* | 0 | 0 | 0
SMILES | Anthrax LF prot | Autofluor counter | BoNT-A LC inh2 | BoNT F protease | MazEF act
O=C(/C=C/c1cccs1)Nc1ccncc1 | -1 | 1957 | 0 | -9 | -2
CCCn1c(=S)[nH]c2cc(OC)c(OC)cc2c1=O | -1 | 22976* | -1 | -2 | 7
CCOC(=O)c1oc2ccccc2c1NC(=O)c1cccc(OC)c1OC | -2 | 18642* | 2 | 1 | -2
Cc1ccc(C)c(S(=O)(=O)N2CCN(C(=O)c3cnccn3)CC2)c1 | -3 | 23149* | 0 | 1 | 10
O=C(COC(=O)CC1SC(N2CCCC2)=NC1=O)Nc1ccc(Br)cc1 (stereo not given) | -5 | 5158 | 3 | 0 | 1
O=C(Cc1ccccc1)NCC(=O)N1CCN(c2ccc(F)cc2)CC1 | -5 | 4001 | -1 | -3 | 7
Cc1noc(C)c1C(=O)N1CCC2(CC1)OCCO2 | -1 | 20724* | -2 | -2 | 3
COc1ccccc1C(=O)OCC(=O)Nc1ccc(Cl)cn1 | -5 | 4180 | -1 | -1 | 0
CCOC(=O)c1cc(NC(=O)NC2CCCCC2)c(C)nc1C | -9 | 3708 | -1 | 0 | 1
O=C(Nc1ccc(CN2CCOCC2)cc1)c1cccc(F)c1 | 0 | 18588* | 3 | 1 | 3
Cc1cc(C(=O)Nc2sc3c(c2C#N)CCC(C)C3)no1 (stereo not given) | 0 | 11121 | 0 | 2 | -10
C=CCn1c(SCCOc2ccc(OC)cc2)nnc1C(C)NC(=O)c1ccc(OC)cc1 (stereo not given) | -3 | 8159 | 0 | -9 | 4
COc1ccc(OC)c(C(C)NC(C)=O)c1 (stereo not given) | -3 | 18227* | -4 | -5 | 1
Cc1ccc(C(=O)NNC(=O)c2ccc(SCC3CCCO3)c([N+](=O)[O-])c2)cc1 (stereo not given) | 0 | 10655 | 0 | 2 | -13
Cc1nnc2n(c1=O)C(CS(=O)(=O)c1ccccc1)CS2 (stereo not given) | -6 | 21322* | ? | 0 | -2
O=C(NCCCl)Nc1ccccc1OCCOc1ccccc1NC(=O)NCCCl | -16 | 3807 | 1 | -34 | 11
COc1cccc(C2=NOC(C(=O)Nc3cccc(C(C)=O)c3)C2)c1 (stereo not given) | -3 | 19143* | 9 | 11 | -15
COc1ccc(-c2cc(C(F)(F)F)c3c(N)c(C(=O)NCCSC)sc3n2)cc1 | -14 | 6679 | -5 | ? | 618*
Cc1cc(NS(=O)(=O)c2ccc(NC(=O)COc3ccccc3C(C)C)cc2)no1 | -13 | 4414 | 0 | -10 | -12
CC1(C(=O)NS(=O)(=O)c2cccs2)CCN1C(=O)C1(c2ccc(Cl)cc2)CCC1 (stereo not given) | -3 | 3020 | 0 | -4 | /
CC1(C)CC(=O)c2cn3nc(C(F)(F)F)nc3nc2C1 | 2 | 8301 | 1 | 17 | 1
COc1ccccc1-n1cnc2cc(NCc3cccs3)ccc21 | -8 | 2305 | 1 | 4 | -2
COc1cc2ccc(NC(C)=O)cc2cc1OC | -10 | 3012 | 0 | -4 | -6
CCc1ccc(-c2cn(-c3nc(C)cc(C)n3)c(=N)o2)cc1 | -2 | 23477* | -1 | -3 | -9
O=C(c1ccco1)N1CCN(c2ncnc3c2nnn3Cc2ccccc2Cl)CC1 | -4 | 3118 | -1 | 10 | 10
CCn1c(SCC(=O)c2cccs2)nnc1-c1cccs1 | -2 | 10824 | 1 | -2 | -7
Cc1ccc(CN(C)C(=O)c2ccccc2Oc2ccccc2)o1 | -2 | 21202* | 3 | 5 | -4
O=C(O)c1ccc(CSc2nc3c(c(=O)[nH]2)CCC3)cc1 | -4 | 3724 | 0 | -1 | /
